# In the library only some 21% were active in any assay of this set; here they are far more common.
# IL1B secr inh = inhibitors of inflammasome signaling (IL-1 beta secretion); THP-1 LPS/ATP IL-1B secretion, AlphaLISA, 16 h; hits give low values; activity change, % at 57.5 µM; 4.7% of 360,000 active; AID 743279; in the data active means activity change below about -50%; inconclusive means mostly about -30% to -49%
#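 THP-1 cells pretreated 1 hr with compounds (up to 57.5 uM final), then stimulated with LPS (250 ng/mL final) plus ATP (1.25 mM final); secreted IL-1B measured by AlphaLISA after 16 hr, decreased signal indicating inhibition.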
# DT40 TDP1 no CPT = qHTS for Inhibitors of human tyrosyl-DNA phosphodiesterase 1 (TDP1): qHTS in cells in absence of CPT | Potency, µM (titrated, usually from 46.2 µM), hits mostly inhibitors | 15% of 420,000 active | DT40 Tdp1-/- hTDP1 cells, no CPT, ATP luminescence, 48 h | AID 686978, 2013; further: nearly all actives have a fitted effect of over 55% in size
#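 Chicken DT40 Tdp1-/- cells complemented with human TDP1, screened without camptothecin (DMSO vehicle only), 400 cells/well. Compounds pin-transferred, cells incubated at 37 °C for at least 48 hr. Growth read as ATP-dependent luminescence (CellTiter-Glo, 30 min at RT).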
# ClpP mod = qHTS Assay for Activators of ClpP. ATP-dependent Clp protease proteolytic subunit (Bacillus subtilis (strain 168)), P80244. purified B. subtilis ClpP, FRET peptide cleavage, 20 min. Potency, µM (highest dose often 57.5 µM). 1.9% of 340,000 active. AID 651965, 2013; active means well fitted falling curve with a large enough effect; inconclusive means small, poorly fitted or top-dose-only effect; inactive means no such curve, though single readings can be large or run the other way; further: the source files actives as falling curves though it sought activators and does not explain the sign; nearly all actives have a fitted effect of over 65% in size
# Target sequence (P80244 whole entry, looked up): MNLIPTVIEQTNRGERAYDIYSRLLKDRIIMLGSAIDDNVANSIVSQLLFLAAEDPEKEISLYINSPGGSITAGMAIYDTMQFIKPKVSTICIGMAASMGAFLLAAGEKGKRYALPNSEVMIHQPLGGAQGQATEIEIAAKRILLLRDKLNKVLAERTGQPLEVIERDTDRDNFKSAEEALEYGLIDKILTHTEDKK
#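 ClpP 10 microg/mL final, pH 8 Tris/KCl buffer with BSA, glycerol, Tween-20; compound pinned in; FRET-FV substrate; RT 20 min; Ex320/Em430; ΔFRET vs ADEP 5.8 microM, DMSO, no enzyme.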
# D3 antag = blocks the human D3 dopamine receptor; P35462; D3R cells, DiscoveRx beta-arrestin luminescence, antagonist mode; hits give low values; max response, negative = inhibition, %; 2.5% of 360,000 active; AID 652054; in the data active means max response below about -50%; inconclusive means no clear call, values can overlap the other calls
#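 Cells plated overnight at 1500 cells/well, then exposed to library compounds with dopamine controls for 90 minutes at 37 degrees C. DiscoveRx reagent added for 30–60 minutes at room temperature; luminescence read, quantitative HTS format.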
# DT40 TDP1 CPT = DT40-hTDP1 cell growth loss with CPT. chicken DT40 Tdp1-/-;hTDP1 cells + 20 nM CPT, ATP luminescence, 48 h. Potency, µM (series often up to 46.2 µM), usual class: inhibitors. 12% of 420,000 active; further: nearly all actives have a fitted effect of over 55% in size
#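 Chicken DT40 Tdp1-/- cells stably complemented with human TDP1 were seeded at 400 cells/well in medium containing 20 nM camptothecin, exposed to pin-transferred compounds, and grown at 37 °C for at least 48 hr. Viability was read as ATP luminescence.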
# DRD3 agonist = D3 dopamine receptor (human) agonism | P35462 | D3R DiscoveRx beta-arrestin cells, luminescence, 90 min | max activation, % | 0.58% of 410,000 active | AID 652048; in the data active means max activation above about 30%
#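 Cells at 1500/well, incubated overnight, then treated with pinned compounds (dopamine as control) for 90 min at 37 degrees C. DiscoveRx reagent added for 30 - 60 minutes at room temperature; luminescence read.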
# A number is an active result; 0 = inactive; ? = inconclusive; - = not tested or not shown. Unless noted, the call rests on the fitted dose curve; in most records, active means well fitted inhibition curve with a large enough effect; inconclusive means small, poorly fitted or top-dose-only effect; inactive means flat fitted curve, though single readings scatter.
SMILES,IL1B secr inh,DT40 TDP1 no CPT,ClpP mod,D3 antag,DT40 TDP1 CPT,DRD3 agonist
COc1cccc(NC(=O)COc2coc(CN3CCc4ccccc4C3)cc2=O)c1,0,0,?,0,0,0
C#CCNC(=O)C[C@@H]1C[C@@]2(C(=O)OC)CC(C)(C)CC=C2N(CCc2ccc(OC)c(OC)c2)C1=O,0,0,0,0,?,0
Cc1ccccc1-c1noc(CSc2nnc(-c3ccncc3)n2-c2ccc(F)cc2)n1,-,15µM,0,-,?,0
CC(C)CSc1ccccc1NC(=O)c1sc2nc(-c3ccncc3)ccc2c1N,-,7.3µM,0,-,5.8µM,0
CC(C)NC(=O)Cn1ccc2cc(S(=O)(=O)N3CCCCCC3)ccc21,-,?,0,-,?,0
N#C/C(=N\Nc1cccc2ccccc12)c1nnc2n1CCCCC2,0,33µM,0,0,?,0
COc1ccc(OC)c(NC(=O)c2cc(=O)c3c(C)cc(C)cc3o2)c1,-,?,0,-,0,0
C#CCNC(=O)C1=C[C@H](c2ccc3c(c2)OCO3)[C@@H](CCCO)[C@H](OCC)O1,0,0,0,0,0,0
O=C(Nc1ccc2oc(-c3ccc4ccccc4c3)nc2c1)c1ccc2c(c1)OCCO2,0,8.2µM,0,0,5.8µM,0
Cc1cccc(N(C)c2nc3ccc(C)cc3n3nnnc23)c1,-,?,0,-,?,0
Cc1cccc(CNC(=O)CCCN2C(=O)CCn3nc(-c4cn(C)c5ccccc45)cc32)c1,-,?,0,-,23µM,0
Cc1cc(C=O)cc(C)c1[N+](=O)[O-],-,?,0,-,?,-
Cc1ccc(-c2nnc(NC(=O)CCS(=O)(=O)c3ccccc3)o2)c(C)c1,0,0,0,0,0,0
Cc1c(C)c2ccc(O[C@@H]3O[C@H](CO)[C@@H](O)[C@H](O)[C@H]3O)c(C)c2oc1=O,0,0,0,0,0,0
c1ccc(OCc2nc(-c3ccncc3)no2)cc1,0,0,0,0,0,0
Cc1nc2ccccc2n1CC(=O)NC(C)C1CC2CCC1C2 (centres undefined),0,0.92µM,0,0,1.5µM,0
Cc1cc(CSc2ccccc2)ccc1NC(=O)c1ccc(C)c([N+](=O)[O-])c1,0,18.4µM,0,0,0,0
Cc1ccc(Nc2nc(N)nc(CN3CCN(c4ccccc4F)CC3)n2)cc1,0,?,0,0,?,0
CC(=O)Nc1ccc(NC(=O)C(C)OC(=O)CNC(=O)c2ccc(-c3ccccc3)cc2)cc1 (centres undefined),0,0,0,0,0,0
COc1ccc(CNC(=O)CCc2ccc(S(=O)(=O)N3CCCCCC3)cc2)cc1,0,?,0,0,?,0
O=C(NCCCN1CCCC1=O)c1ccc(S(=O)(=O)Nc2cccc(C(F)(F)F)c2)cc1,0,20.6µM,-,0,?,0
CCOC(=O)c1cc(-c2ccc(OC)c(S(=O)(=O)N3CCN(c4ccccc4)CC3)c2)on1,-,21µM,0,-,16µM,0
O=C(Nc1ccc(SC(F)F)cc1)c1cc(-c2ccncc2)nc2ccccc12,0,20.6µM,0,0,?,0
COC(=O)c1c(OCc2cccnc2)cc(=O)n2c1CCN(C(=O)c1c3c(nn1C)CCCC3)CC2,-,0,-,-,0,-
Cc1nn(CC(=O)NCc2ccccc2Cl)c(=O)c2nn(-c3ccccc3)c(C)c12,-,?,0,-,?,0
Cc1cc(C)c2cc(C#N)c(NCCOC(=O)c3ccccc3C)nc2c1,-60.4,?,28.2µM,0,0,0
CCOc1cc(Br)c(C(C)NC(=O)c2cccnc2)cc1OCC (centres undefined),0,23µM,0,0,18µM,0
CCc1ccc(C(O)c2ncc(-c3cccc(C)c3)[nH]2)cc1 (centres undefined),0,?,0,0,?,0
COCOc1ccc(C=O)c(OCOC)c1,0,?,0,0,?,0
O=C(Nc1ccccc1Cl)c1ccc2c(c1)N(Cc1ccc(F)cc1)C(=O)CS2=O (centres undefined),0,?,0,0,16µM,0
